Rows were chosen to be rich in hits. Some 4% of all compounds tested hit in one or more screens of this group.
Beta apoptosis = blocks beta cell apoptosis; INS-1E cytokine-induced death, ATP luminescence, 48 h; percent of positive-control rescue, neutral wells zero; protection from apoptosis, % (no concentration beside the values); hit rate 0.8% among 300,000;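 active = Every replicate reaches about 75%, or at least half do and their mean reaches it too, limit read from the data; inconclusive = At least half of replicates reach the limit but their mean does not; inactive = Under half of replicates reach the limit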;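 note: 0% = cytokine-treated negative control wells and 100% = positive control rescue; higher means more ATP so stronger rescue from cytokine killing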
PAX8 reporter = PAX8 transcriptional activity inhibition | RMG-I TPO-luciferase reporter, SteadyGlo, 24 h | inhibition, % at 12.6 µM | hit rate 1.2% among 360,000;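 active = mean replicate inhibition at least 60% with every replicate also reaching 60%; inconclusive = only one of the two criteria is met; inactive = mean below 60% and not all replicates reaching 60%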;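 note: luciferase light reporting Pax8 driven TPO promoter activity; plate controls were median of neutral control wells for no effect and mitoxantrone controls for full effect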
Gli-Sufu block = blocks Gli-Sufu signaling in a luciferase reporter; inhibition, % at 5 µM; hit rate 0.74% among 340,000; Sufu-KO-LIGHT fibroblasts, Gli luciferase reporter luminescence;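 active = inhibition above about 55%, limit read from the data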;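 note: 0% = DMSO-treated cells and 100% = wells with medium but no cells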
CSC inhib = cancer stem cell inhibition; cancer stem cell-like cells viability, luminescence; inhibition, % at 7.5 µM; hit rate 1.1% among 300,000; in the data active = inhibition above about 75%; inconclusive = no clear call, values can overlap the other calls; tested in HMLE shEcad cells
Shn3 inh set2 = reduces Shn3 3'UTR luciferase signal in osteoblasts. Clone20 osteoblast Shn3 3'UTR firefly luciferase, 24 h. inhibition, % at 12.5 µM. hit rate 0.52% among 360,000. AID 588674;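 active = mean inhibition of at least 75% with every replicate also reaching 75%; inconclusive = mean inhibition at least 75% but some replicate below; inactive = mean inhibition below 75%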;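 note: 0% = median of neutral control wells and 100% = pilot-screen positive control compound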
Mdm2-MdmX inh = inhibitors of human Mdm2/MdmX interaction; SaOS-2 split-luciferase Mdm2/MdmX complementation, luminescence; inhibition, % at 8 µM; O15151+Q00987; hit rate 3% among 330,000; AID 485346;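 active = inhibition of at least 50% at 8 µM in the primary screen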
Target sequence (O15151 whole entry, looked up): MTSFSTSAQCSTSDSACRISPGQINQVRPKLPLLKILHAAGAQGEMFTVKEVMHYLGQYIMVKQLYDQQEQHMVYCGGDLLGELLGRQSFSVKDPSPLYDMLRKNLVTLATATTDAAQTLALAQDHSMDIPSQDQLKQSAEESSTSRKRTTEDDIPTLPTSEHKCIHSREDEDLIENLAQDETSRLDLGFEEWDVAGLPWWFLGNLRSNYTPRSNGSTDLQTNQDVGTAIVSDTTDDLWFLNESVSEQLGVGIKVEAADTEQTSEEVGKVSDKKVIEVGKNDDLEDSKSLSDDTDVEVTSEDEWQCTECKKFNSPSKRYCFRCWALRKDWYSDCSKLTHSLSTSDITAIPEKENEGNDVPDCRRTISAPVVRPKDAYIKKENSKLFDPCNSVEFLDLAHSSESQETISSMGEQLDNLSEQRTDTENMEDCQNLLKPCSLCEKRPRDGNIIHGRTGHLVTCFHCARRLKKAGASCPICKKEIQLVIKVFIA
Target sequence (Q00987 whole entry, looked up): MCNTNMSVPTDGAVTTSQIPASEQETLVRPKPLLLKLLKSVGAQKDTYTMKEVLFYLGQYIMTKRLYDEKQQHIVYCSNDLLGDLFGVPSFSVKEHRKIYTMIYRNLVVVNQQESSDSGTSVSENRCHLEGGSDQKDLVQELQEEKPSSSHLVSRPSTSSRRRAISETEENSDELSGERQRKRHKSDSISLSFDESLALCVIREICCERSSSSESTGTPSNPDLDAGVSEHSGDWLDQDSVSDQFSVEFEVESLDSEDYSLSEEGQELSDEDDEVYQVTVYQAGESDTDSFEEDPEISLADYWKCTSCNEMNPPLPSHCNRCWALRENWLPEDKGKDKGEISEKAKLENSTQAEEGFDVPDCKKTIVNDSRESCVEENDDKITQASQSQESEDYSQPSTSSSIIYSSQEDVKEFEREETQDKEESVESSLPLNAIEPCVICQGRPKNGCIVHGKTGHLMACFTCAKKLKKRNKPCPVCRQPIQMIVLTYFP
The depositor's hits bear a star; ? = inconclusive; nt = not tested or not shown; + = active, no number.

SMILES	Beta apoptosis	PAX8 reporter	Gli-Sufu block	CSC inhib	Shn3 inh set2	Mdm2-MdmX inh
CC1CCN(Cc2c(C(=O)N/N=C/c3ccc(C(C)C)cc3)nnn2-c2nonc2N)CC1	9	-8	-4	29	14	-5
COc1ccc(NC(=O)Nc2ccc3c(c2)C(=O)N([C@H](C)CO)C[C@H](C)[C@@H](CN(C)C(=O)Nc2cccc4ccccc24)OCCCC[C@@H](C)O3)cc1	nt	-6	nt	nt	nt	nt
Cc1noc(C)c1S(=O)(=O)Nc1ccc2c(c1)C(=O)N([C@@H](C)CO)C[C@@H](C)[C@H](CN(C)C(=O)CCCN(C)C)OCCCC[C@@H](C)O2	nt	13	nt	nt	nt	nt
C[C@H](CO)N1C[C@H](C)[C@H](CN(C)C)Oc2ccc(NS(=O)(=O)c3ccc(F)cc3)cc2C1=O	nt	2	nt	nt	nt	nt
C[C@@H]1CN([C@@H](C)CO)C(=O)c2cc(NS(=O)(=O)c3ccc(Cl)cc3)ccc2O[C@@H](C)CCCCO[C@H]1CN(C)Cc1ccc(C(F)(F)F)cc1	nt	102*	nt	nt	nt	nt
CN(C)CCCNC(=O)c1ccccn1	-11	-7	12	-17	3	-11
O=C(c1ccc(CSc2ccccc2)cc1)N1CCN(c2ccccc2)CC1	1	9	-11	+	-81	-30
C[C@H](CO)N1C[C@H](C)[C@H](CN(C)Cc2ccc(-c3ccccc3)cc2)Oc2c(NS(=O)(=O)c3ccc(F)cc3)cccc2C1=O	nt	65*	nt	nt	nt	nt
O=C(N/N=C/c1ccc([N+](=O)[O-])o1)c1cc2ccccc2o1	100*	39	0	8	24	15
NNC(=O)c1nn(-c2ccc(Cl)cc2)cc1O	75*	72*	-5	-9	-23	13
Cc1ccc(O)c(Nc2ncnc3ccc([N+](=O)[O-])cc23)c1	-6	-22	2	25	8	42
C/C(Cl)=C\Cn1c(NCCc2ccccc2)nc2c1c(=O)n(C)c(=O)n2C	70	nt	82*	27	88*	20
Cc1cc(SCC(=O)c2cccs2)n2nc(C)c(-c3ccc(Cl)cc3)c2n1	26	-12	5	78*	11	47
COC(=O)c1ccc(NC(=O)CN2C(=O)c3ccccc3S2(=O)=O)cc1	1	4	-7	2	0	8
Cc1cc(N2CCCC2)nc(-c2ccccc2O)n1	-1	nt	4	1	-49	-1
COC(=O)[C@]12C[C@H](CC(=O)NCc3ccc(OC)c(OC)c3)C(=O)N(Cc3ccc4c(c3)OCO4)C1=C[C@H](C(C)(C)C)O[C@@H]2C	nt	79*	nt	nt	nt	nt
C[C@@H]1CCCCO[C@@H](CN(C)S(=O)(=O)c2cccs2)[C@@H](C)CN([C@H](C)CO)C(=O)c2cc(NC(=O)Nc3ccccc3)ccc2O1	nt	-14	nt	nt	nt	nt
Cc1ccc(C=Nc2ccccc2C(N)=O)s1	8	-5	10	78*	-24	29
Cc1ccc(NC2=C(Cl)C(=O)c3ccccc3C2=O)cc1	3	-89	5	112*	-59	nt
COc1ccc(S(=O)(=O)Nc2ccc3c(c2)C(=O)N([C@H](C)CO)C[C@@H](C)[C@H](CN(C)S(=O)(=O)c2ccc(F)cc2)OCCCC[C@H](C)O3)cc1	nt	79*	nt	nt	nt	nt
COc1ccccc1CNC(=O)C[C@H]1C[C@@H]2c3cc(NC(=O)NC4CCCC4)ccc3O[C@@H]2[C@@H](CO)O1	nt	-21	nt	nt	nt	nt
C[C@@H]1CN([C@@H](C)CO)S(=O)(=O)c2ccc(C#Cc3ccc(F)cc3)cc2O[C@H]1CN(C)C(=O)NC1CCCCC1	nt	99*	nt	nt	nt	nt
O=C1C(Nc2ccc(O)cc2)=C/C(=N/S(=O)(=O)c2cccs2)c2ccccc21	nt	101*	94*	nt	100*	nt
C[C@@H]1CCCCO[C@@H](CN(C)CC2CC2)[C@@H](C)CN([C@H](C)CO)C(=O)c2cc(NS(C)(=O)=O)ccc2O1	nt	6	nt	nt	nt	nt
CC1OC(CC(=O)O)CC2=C1C(=O)c1c(O)cccc1C2=O (stereo not given)	nt	130*	91*	nt	99*	nt
SMILES	Beta apoptosis	PAX8 reporter	Gli-Sufu block	CSC inhib	Shn3 inh set2	Mdm2-MdmX inh
O=C(CN1C(=O)c2ccccc2S1(=O)=O)c1ccc(Cl)cc1Cl	-1	112*	90*	-3	83	24
COc1ccc(NC(=O)c2cccc(-c3ccc(O)cc3)c2)cn1	9	-30	20	86*	9	37
CO[C@H]1CN(C)C(=O)c2cc(NC(=O)c3ccc(F)cc3)ccc2OC[C@H](C)N(C(=O)c2ccc(F)cc2)C[C@H]1C	nt	6	nt	nt	nt	nt
COc1cc(OC)c2c(-c3cccc(-c4cccc(C)c4)c3)cc(=O)oc2c1	nt	27	-26	nt	27	44
C[C@H](CO)N1C[C@H](C)[C@H](CN(C)Cc2ccc(C(F)(F)F)cc2)OCCCC[C@H](C)Oc2ccc(NS(=O)(=O)c3ccc(F)cc3)cc2C1=O	nt	106*	nt	nt	nt	nt
O=C(NCCCn1ccnc1)c1ccc(-c2ccccc2)cc1	97*	-9	3	-15	-18	-5
CC/C(=C/c1ccccc1)c1cccc2[nH]c3c(OC)cccc3c12	45	-3	-8	131*	86*	nt
CCC(=O)N1[C@H](CO)[C@H](c2ccccc2)C12CN(C(=O)CN1CCOCC1)C2	nt	-9	nt	nt	nt	nt
Cc1ccc(NC(=O)CN(C)C(=O)Cn2ncc(Cl)c(Cl)c2=O)cc1	-6	93*	1	110*	71	nt
C[C@H]1CCCCO[C@@H](CN(C)Cc2ccc(C(F)(F)F)cc2)[C@@H](C)CN([C@@H](C)CO)C(=O)c2cc(NC(=O)Nc3ccc(F)cc3)ccc2O1	nt	105*	nt	nt	nt	nt
c1ccc(-c2nnc(NC3=NCCC3)o2)cc1	4	-4	-47	15	1	-48
CC1CCCN(CCCOc2ccc(Br)cc2Cl)C1 (stereo not given)	8	-91	0	194*	8	-5

Assay outcomes (PubChem)
